Assay results from PubChem BioAssay (Tox21).
Results filed as inconclusive are left out. A call without a number means that no potency is given here. Calls of active or inactive are those of the source. The call rests on the fitted dose curve; in most records, active means well fitted cell-killing curve with a large enough effect in the repeat runs; inconclusive means weak or mixed curves, or effect the other way; inactive means flat fitted curve, though single readings scatter.

Assays:
[1] = cAMP Responsive Elements (CRE) small molecule antagonists, cell-based qHTS assay: qHTS cell viability counter screen (AID 2060913); further: nearly all actives have a fitted effect of over 40% in size
Outline: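 CRE-bla HEK293T cells (2,000/well, 18 h) given compound plus NKH477 0.25 uM final for 3 h at 37C; viability counter-screen by CellTiter-Glo luminescence in same wells after 30 min.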

[2] = cAMP Responsive Elements (CRE) small molecule agonists, cell-based qHTS assay: qHTS cell viability counter screen (AID 2060914);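 further: viability read after 3 h of compound exposure; nearly all actives have a fitted effect of over 50% in size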
Outline: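 Cytotoxicity counter screen multiplexed with the CRE-bla reporter assay in HEK 293T cells: 3 h compound exposure at 37 °C, followed by CellTiter-Glo luminescence measured in the same wells.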

Structure (SMILES) | Potency [1] | Potency [2]
O=C=Nc1ccc(Cc2ccc(N=C=O)cc2)cc1 | inactive | inactive
[Na+] | inactive | inactive
CC(=O)S[C@@H]1CC2=CC(=O)CC[C@]2(C)[C@H]2CC[C@@]3(C)[C@@H](CC[C@@]34CCC(=O)O4)[C@H]12 | inactive | inactive
